From PubChem
Sampled rows, rich in hits. Any-hit rate of the full collection: about 21%.
NS1 inh – inhibitors of influenza NS1 protein function | Potency, µM (series often up to 46.1 µM) | hit rate 0.4% among 270,000 | AID 2326; calls by dose curve; note: actives are rising curves; nearly all actives have a fitted effect of over 50% in size
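Growth recovery, yeast-based: influenza A NS1 expressed in S. cerevisiae causes slow growth, and suppressors are detected by OD600. The parent strain without NS1 is used as positive control.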
Pf growth 48h – P. falciparum growth inhibition at 48 hours (one generation); AID 504832; P. falciparum luciferase growth in erythrocytes, 48 h; Potency, µM (highest dose often 28.7 µM), usual class: inhibitors; hit rate 5.9% among 310,000
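Read-out is firefly luciferase luminescence from an integrated reporter in P. falciparum, so falling signal marks reduced parasite growth. Infected erythrocytes were at 2% hematocrit and 0.1% parasitemia (final) in Albumax-supplemented RPMI 1640.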
Cycloheximide cs – counter-screen for Shiga toxin inhibitors: cycloheximide protein synthesis inhibition | cell reporter, cycloheximide protein synthesis inhibition counterscreen | max response, % | hit rate 12% among 300,000 | AID 2314; in the data active = max response mostly above about 13%, no sharp cut-off; inactive = mostly below about 14%; note: read at 38.3 µM for the half of the compounds with a filed dose
Shiga toxin inh – blocks Shiga toxin action in Vero cells | Vero cells, Shiga toxin protein synthesis inhibition reporter | inhibition, % at 38.7 µM | hit rate 9.2% among 290,000 | AID 2315; in the data active = inhibition mostly above about 28%, no sharp cut-off; inactive = mostly below about 43%
Pf growth 96h – P. falciparum growth inhibition at 96 hour, primary screen for plastid delayed-death inhibitors; hit rate 6.9% among 320,000; P. falciparum luciferase reporter growth, 96 h; Potency, µM (top dose mostly 28.7 µM), most hits filed as inhibitors; AID 504834
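Infected RBCs, 2% Hct / 0.05% parasitemia final; luciferase-reporter P. falciparum; cpd 96 h, 37 C, 5% CO2; luciferase detection reagent; luminescence.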
Hits are given with their value; 0 = inactive; ? = inconclusive; - = no result shown; + = active, no number; [ ] = dose if it differs, or a comment. Unless noted, calls come from the whole dose curve; as a rule, active = well fitted inhibition curve with a large enough effect; inconclusive = small, poorly fitted or top-dose-only effect, or another doubt; inactive = no such curve, though single readings can be large or run the other way.

SMILES | NS1 inh | Pf growth 48h | Cycloheximide cs | Shiga toxin inh | Pf growth 96h
Cc1cc(C(=O)N/N=C/c2cccn2C)no1 | 0 | 0 | 0 | 18 | 0
O=C(CN1CCC(NC(=O)c2ccccc2F)CC1)NCc1ccc(F)cc1 | 0 | 13µM | 0 | 0 | -
COc1ccc(C(=O)NCCSCc2cccc(Cl)c2)cc1OC | 0 | ? | 0 | 0 | ?
CC(C)Nc1nnc(SCC(=O)Nc2ccc3c(c2)C(=O)c2ccccc2C3=O)s1 | 0 | 0 | 41 | 70 | ?
Cc1cccc(NC(=O)Nc2ccccc2)n1 | 0 | 0 | 23 | 43 | 0
Nc1c(Cl)c(Cl)nc(C(=O)OCC(=O)NC2CCCCC2)c1Cl | 0 | 0 | 0 | 0 | 0
COc1ccc(OC)c(N(CC(N)=O)S(=O)(=O)c2ccc(OC)c(OC)c2)c1 | 0 | - | 0 | 0 | 0
CCOCCCNC(=O)c1cn(CC)c2ccc(S(=O)(=O)N3CCCC3)cc2c1=O | 0 | 0 | 0 | 0 | 0
Cc1ccc(-c2nc3ccccc3nc2Cl)cc1 | - | ? | 0 | 0 | 0
O=C(NCc1nc2ccccc2[nH]1)C1=C[C@@H](c2csc3ccccc23)C[C@@H](OCCCCO)O1 | 0 | 2.62µM | 0 | 0 | 2.08µM
C/C(=N\NC(=O)c1cccnc1)c1ccc(Br)cc1 | 0 | 0 | 16 | 0 | 0
CC(=O)NC(=S)Nc1ccc2oc(=O)ccc2c1 | 0 | 0 | 0 | 0 | 0
CCOC(=O)C1CCN(S(=O)(=O)c2ccc3c(c2)CC(=O)N3C)CC1 | ? | 2.1µM | 0 | 0 | 0
COc1ccc(C)cc1N(CC(=O)Nc1ccc2c(c1)OCCO2)S(C)(=O)=O | 0 | 0 | 0 | 0 | 0
COc1ccc(-n2c(SCc3ccc(C#N)cc3)nnc2-c2ccccn2)cc1 | 0 | ? | 0 | 0 | ?
Cc1sc(NC(=O)c2ccccc2)c(C#N)c1-c1ccccc1 | 0 | 0 | 43 | 26 | 4.1µM
Cc1cc(-n2c(C)cc(C(=O)CN3C(=O)NC4(CCCCCC4)C3=O)c2C)no1 | 0 | 12µM | 0 | 0 | 0
COc1ccc(N2CC(O)=C(c3n(C)c4ccccc4[n+]3C)C2=N)cc1 | 0 | - | 0 | 0 | 0
COC(=O)c1c(C)[nH]c(C(=O)/C=C/c2ccccc2Cl)c1C | 0 | 0 | 61 | 105 | 0
Cc1cc(C)cc(-n2c(C)cc(/C=N/NC(=O)CN(c3c(C)cccc3C)S(C)(=O)=O)c2C)c1 | 0 | ? | 0 | 0 | -
CSCCC(NC(=O)c1cccc(C)c1)C(=O)Nc1sccc1C(N)=O (stereo not given) | 0 | 0 | 0 | 0 | 0
c1cc2c3c(cccc3c1)C(N1CCCCCC1)=N2 | 0 | 0 | 0 | 0 | 0[5.75 µM]
CCC(=O)c1ccc(OCC(=O)NCC2(N3CCCCC3)CCCCC2)cc1 | - | 0 | 0 | 0 | 4.7µM
COc1ccc(N2Cc3ccccc3C2=NC(=O)c2cncc(Br)c2)cc1 | - | 0 | 40 | 71 | 0
Cc1c(Cl)cccc1NC(=S)NCCc1ccccn1 | 0 | 0 | 0 | 0 | ?
SMILES | NS1 inh | Pf growth 48h | Cycloheximide cs | Shiga toxin inh | Pf growth 96h
COc1cc(C2CC(=O)N(CC(=O)NCc3ccco3)c3ccccc3S2)cc(OC)c1OC (stereo not given) | 0 | 10µM | 0 | 0 | 0
CC(C)C1CCC(C(=O)NC(Cc2ccccc2)C(=O)O)CC1 (stereo not given) | - | 0 | - | - | 0
O=C(NCc1ccccn1)Nc1ccc(Br)cc1Cl | 0 | 0 | 63 | 136 | 9.3µM
Cc1cc(C(=O)NCc2ccccc2Br)no1 | 0 | 0 | 16 | 0 | -
Nc1ccc2oc(=O)c3ccccc3c2c1 | 0 | 0 | 0 | 0 | 0
Cc1ccc(Cl)cc1NC(=O)C1C2CCC(O2)C1C(=O)O (stereo not given) | 0 | 0 | 0 | 0 | 0
O=C(Nc1cnc2ccccc2c1)c1cccc(-n2cnnn2)c1 | ? | 0.12µM | 88 | 164 | 0[5.75 µM]
CCCN(CCC)Cc1c(C(=O)N/N=C/CCc2ccccc2)nnn1-c1nonc1N | 0 | 0 | 0 | 0 | 9.3µM
Cc1cc(F)ccc1NC(=O)c1cnccn1 | - | ? | 0 | 0 | 0
Cc1ccccc1C(=O)Nc1ccc2c(c1)CCCN2C(=O)c1cccs1 | 0 | 0 | 0 | 0 | ?
Cc1cc(C)cc(OC(C)C(=O)Nc2ccc3c(c2)n(C)c(=O)n3C)c1 (stereo not given) | 0 | 0 | 0 | 0 | 0.93µM
COc1ccc(OCc2cc(C(=O)N3CCCC(O)C3)no2)c2ccccc12 (stereo not given) | 0 | 0 | 55.4 | 121.6 | ?
COCCNC(=O)c1cc2c(=O)[nH]c3ccccc3c2s1 | 0 | ? | 0 | 0 | 1.17µM
COc1ccccc1NC(=O)NCc1ccc2c(c1)OCO2 | 0 | 0 | 11.5 | 0 | 14.7µM
OCC1CCCN(Cc2cn(Cc3ccccc3)nc2-c2cc3ccccc3o2)C1 (stereo not given) | 0 | 14.7µM | 0 | 0 | 0
CCN(CCn1cccn1)Cc1ccccc1OCC(O)CN1CCc2ccccc2C1 (stereo not given) | ? | ? | 0 | 0 | ?
O=[N+]([O-])c1ccccc1/C=N/OCc1ccccc1 | 0 | 0 | 30.8 | 104.4 | 0
CCCOC(=O)c1c(N)sc(C(=O)OCC)c1C | 0 | 0 | 37.3 | + | 0
Cc1ccc(-c2[nH]c3ccccc3c2C(C[N+](=O)[O-])c2ccco2)cc1 (stereo not given) | 0 | 9.28µM | 20.5 | 0 | -
COc1ccc(NC(=O)/C(C#N)=C\c2ccc(N3CCOCC3)o2)cc1 | 0 | 0 | 24 | 0 | 0
Clc1ccc(C2NCCc3sccc32)cc1 (stereo not given) | 0 | 0 | 0 | 0 | 0
C=CCn1c(SCC(=O)Nc2cc(C)on2)nc2c([nH]c3ccccc32)c1=O | 0 | 0 | 0 | 0 | 0
O=C(Nc1ccc(Cl)c(Cl)c1)N(CCCN1CCOCC1)Cc1cccs1 | 0 | - | 0 | 0 | 0
Cc1onc(-c2ccccc2Cl)c1-c1nc(-c2ccccn2)no1 | 0 | 0 | 0 | 0 | 0
CCn1c(CSc2ncccn2)nnc1SCC(=O)N1CCCCC1 | 0 | 0 | 0 | 0 | 0
SMILES | NS1 inh | Pf growth 48h | Cycloheximide cs | Shiga toxin inh | Pf growth 96h
CCO[C@H]1OC(C(=O)N2CCN(Cc3ccc4c(c3)OCO4)CC2)=C[C@@H](c2ccc(Br)cc2)[C@@H]1CCCO | 0 | 10µM | 0 | 0 | 5.2µM
Cc1[nH]n(C(N)=S)c(=O)c1N=Nc1cccc(Cl)c1 | 0 | - | 31.7 | 60.2 | 0
Cc1ccc2occ(/C=C/C(=O)O)c(=O)c2c1 | 0 | 0 | 0 | 0 | 0
CN(C)CCNC(=O)c1ccc(Sc2ccc(Br)cc2)c([N+](=O)[O-])c1 | - | ? | 0 | 0 | 0
COc1cccc(/C=C2\SC(=S)N(CCCC(=O)N(CCO)c3ccccc3)C2=O)c1 | 0 | 11.7µM | 0 | 0 | 1.85µM
COc1ccccc1Nc1nc2c(s1)CCC2 | 0 | ? | 36.5 | 68.0 | ?
COc1ccc(Cn2c(O)c(C=Nc3ccc(O)cc3)c3ccccc3c2=O)cc1 | ? | 0 | 0 | 0 | 12µM
